Rows were chosen to be rich in hits. Some 11% of all compounds tested hit in one or more screens of this group.
NIH3T3 tox: NIH 3T3 cell cytotoxicity; AID 1345082; actives 4.3% (n = 94,000); Potency, µM (doses to about 96.7 µM), actives largely listed as inhibitors; NIH 3T3 viability, CellTiter-Glo ATP luminescence, 48-72 h; also: nearly all actives have a fitted effect of over 55% in size
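Cells were seeded at 400 per well, treated with pin-transferred compound, and kept 48 or 72 hr at 37 °C before CellTiter-Glo addition and luminescence imaging of cellular ATP.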
Luciferase inh: Photinus pyralis luciferase inhibition; P08659; purified P. pyralis luciferase, luminescence, biochemical; Potency, µM (highest dose often 115 µM), actives largely listed as inhibitors; actives 2.5% (n = 76,000); AID 1347043; also: nearly all actives have a fitted effect of over 65% in size
Target sequence (P08659 whole entry, looked up): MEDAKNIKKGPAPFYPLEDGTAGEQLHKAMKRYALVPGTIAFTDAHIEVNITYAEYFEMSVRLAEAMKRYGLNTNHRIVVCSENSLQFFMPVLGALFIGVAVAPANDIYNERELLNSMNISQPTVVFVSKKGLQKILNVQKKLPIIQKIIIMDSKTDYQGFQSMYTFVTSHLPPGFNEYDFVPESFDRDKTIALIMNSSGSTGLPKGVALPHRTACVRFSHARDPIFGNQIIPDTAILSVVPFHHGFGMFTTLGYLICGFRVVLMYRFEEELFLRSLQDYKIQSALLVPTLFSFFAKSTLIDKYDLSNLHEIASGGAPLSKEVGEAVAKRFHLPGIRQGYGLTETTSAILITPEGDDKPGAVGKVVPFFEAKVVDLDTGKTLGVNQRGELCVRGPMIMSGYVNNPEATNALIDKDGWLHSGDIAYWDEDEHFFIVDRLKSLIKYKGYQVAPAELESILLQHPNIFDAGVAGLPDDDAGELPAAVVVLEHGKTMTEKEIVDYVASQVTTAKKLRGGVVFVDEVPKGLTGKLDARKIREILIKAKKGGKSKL
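Inhibitors were tested against purified firefly luciferase in a biochemical, low-substrate format (both substrates at 10uM) and luminescence measured with a CCD imager.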
HEK cytotox: cytotoxic compounds in HEK 293 cells. HEK 293 viability, ATP luminescence (CellTiter-Glo), 48-72 h. Potency, µM (top dose mostly 115 µM), hits mostly inhibitors. actives 6.6% (n = 94,000); also: nearly all actives have a fitted effect of over 60% in size
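Pintool-delivered compounds were incubated with HEK 293 cells (250 cells/well) at 37 degree Celsius for 48 or 72 hr. ATP-dependent luminescence (CellTiter-Glo) then reported remaining viable cells.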
hNpr1 antagonist: human Npr1 receptor antagonism | P16066 | actives 1.6% (n = 76,000) | AID 1347048 | Potency, µM (doses to about 46.3 µM), most hits filed as inhibitors | HEK293 hNpr1 GloSensor cGMP, ANP-stimulated luminescence; calls by dose curve; also: nearly all actives have a fitted effect of over 60% in size
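HEK293 cells stably expressing human Npr1 and cGMP GloSensor pGS-40F, loaded 2 h with 2% GloSensor reagent, given compound 30 min at room temperature. Luminescence read before and 20 min after 0.1 nM hNppA.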
Of the large screens only hits and unclear results are named; the others gave an inactive call. Unless noted, calls follow the shape of the dose curve; as a rule, active = well fitted curve in the direction sought with a large enough effect; inconclusive = small, poorly fitted or top-dose-only effect, or another doubt; inactive = no such curve, though single readings can be large; an effect the other way counts as inactive or inconclusive.

CCOC(=O)N1CCC(=O)N(CC)C[C@H]2COc3cc(OC)ccc3[C@H]21	HEK cytotox inconclusive (no result: Luciferase inh, hNpr1 antagonist)
Cc1ccc(C(=O)N2CCCC(n3cc(-c4nc(-c5ccccc5)no4)nn3)C2)s1 (centres undefined)	NIH3T3 tox inconclusive, Luciferase inh inconclusive, HEK cytotox inconclusive, hNpr1 antagonist 10µM
Cc1noc(C)c1CN1C[C@H]2[C@H](C1)[S+](=O)([O-])C(C)(C)C(=O)N2Cc1ccccc1F	NIH3T3 tox inconclusive
O=C(NCc1cccnc1)c1ccc2oc(-c3ccc(C(F)(F)F)cc3)nc2c1	NIH3T3 tox inconclusive, HEK cytotox 11.2µM, hNpr1 antagonist inconclusive
COc1cccc(CCNC(=O)c2c(C)nc3cnccn23)c1	NIH3T3 tox inconclusive (no result: Luciferase inh, hNpr1 antagonist)
COc1cccc(-c2ccc(C(=O)N3CCC(NC(=O)c4ccccc4Cl)CC3)cc2)c1	NIH3T3 tox inconclusive, HEK cytotox 40µM (no result: Luciferase inh, hNpr1 antagonist)
O[C@@H]1C[C@@H](c2nc(-c3ccccc3)no2)N(Cc2cc3ccccc3o2)C1	NIH3T3 tox inconclusive, Luciferase inh 40µM, HEK cytotox inconclusive
COc1cccc([S+](=O)([O-])N2CCC3(C2)C(=NC2CCCC2)NC(=O)N3c2cc(F)cc(F)c2)c1 (centres undefined)	NIH3T3 tox inconclusive (no result: Luciferase inh, hNpr1 antagonist)
COc1ccc(-n2nc(C3CCN(Cc4cccn4C)CC3)[nH]c2=O)cc1	NIH3T3 tox inconclusive, HEK cytotox 40µM
O=C(c1ccc2nnc(Cc3ccco3)n2c1)N1CCOCC1	none (no result: Luciferase inh, hNpr1 antagonist)
CC1=C[C@@H](CNC(=O)C(C)(C)C)[C@H](C(C)C)C[C@H]1Cc1nnc(-c2ccncc2)o1	HEK cytotox 79µM
COc1cc(CNc2nccc3c(=O)cc(N4CCOCC4)oc23)cc(OC)c1	NIH3T3 tox 89µM
COc1ccccc1Cn1c(=O)c(C(=O)N2CCN(C(=O)c3ccc(F)cc3)CC2)nc2cccnc21	HEK cytotox inconclusive (no result: Luciferase inh, hNpr1 antagonist)
CC(=O)NC1CCN(Cc2cccc(-c3cccc(C)c3)c2)CC1	NIH3T3 tox 100µM, HEK cytotox inconclusive (no result: Luciferase inh, hNpr1 antagonist)
Cc1cc(C)cc(NC(=O)C2CCN(C(=O)c3ncn4c3COC(c3ccc(F)cc3)C4)CC2)c1 (centres undefined)	Luciferase inh inconclusive
COc1ccc(-c2[nH]nc3ncc(C(=O)Nc4ccn(C)n4)nc23)c(C)c1	NIH3T3 tox inconclusive, HEK cytotox 89.1µM
O=C(Nc1cccc(C(F)(F)F)c1)c1nc2c(o1)CCN(Cc1cccc(F)c1)CC2	NIH3T3 tox inconclusive, Luciferase inh inconclusive, HEK cytotox 50µM, hNpr1 antagonist inconclusive
CCc1nc2c(c(-c3ccc(O)cc3)n1)CN(Cc1ccc(NC(C)=O)cc1)CC2	none (no result: Luciferase inh, hNpr1 antagonist)
Oc1cccc(-c2cc(-c3cccnc3)c3cncn3c2)c1	NIH3T3 tox 25.1µM, Luciferase inh inconclusive, HEK cytotox 56.2µM
COc1ccc(CN2Cc3cc(NC(=O)c4ccc(F)cc4F)ccc3OC(C)C2=O)c(OC)c1 (centres undefined)	NIH3T3 tox inconclusive, HEK cytotox 45µM
COc1ccc(F)cc1-c1ccc(CN2CCC(NC(=O)NC3CCCC3)C2)cc1 (centres undefined)	NIH3T3 tox 13µM, HEK cytotox 20µM (no result: Luciferase inh, hNpr1 antagonist)
O=C(NC[C@H]1Cn2cc(-c3ccccc3)nc2CO1)c1ccccc1	Luciferase inh inconclusive
COC1CCN(C(=O)Cc2c[nH]c3ncc(-c4ccccc4)cc23)CC1	NIH3T3 tox inconclusive, Luciferase inh inconclusive
CN1C[C@@H](NC(=O)Nc2ccc(C(F)(F)F)cc2)C[C@H]1c1nc(-c2ccc(Cl)cc2)no1	NIH3T3 tox 8.9µM, HEK cytotox 20µM, hNpr1 antagonist inconclusive
COc1ccccc1Nc1ccnc(N2CCC(NC(=O)c3ccccc3F)CC2)n1	HEK cytotox inconclusive (no result: Luciferase inh, hNpr1 antagonist)
CCc1nc2c(c(-c3ccc(O)cc3)n1)CCN(Cc1ccc(OC)cc1)CC2	none
CCCNC(=O)[C@@H]1Cc2c[nH]c3cccc(c23)[C@H](CC(C)C)N1	NIH3T3 tox inconclusive, HEK cytotox 50µM
CCOc1ccccc1-c1noc(-c2nc(CC)no2)n1	HEK cytotox inconclusive
CC1=C[C@@H](CN(C)C)[C@H](C(C)C)C[C@H]1Cc1nc2c(C)cccc2[nH]1	NIH3T3 tox 89µM, HEK cytotox 100µM
CCC1Oc2ccc(NC(=O)c3ccccc3F)cc2CN(Cc2ccc3c(c2)OCO3)C1=O (centres undefined)	NIH3T3 tox inconclusive, HEK cytotox inconclusive
COCCNC(=O)C1CCN(Cc2ccccc2-c2cccnc2)CC1	none (no result: Luciferase inh, hNpr1 antagonist)
O=C(NCC1CCCCC1)c1noc(-c2ccc[nH]c2=O)n1	none
CCOc1ccccc1NC(=O)CC1CCCN(c2cnn(CC3CC3)c(=O)c2)C1 (centres undefined)	NIH3T3 tox 35µM, HEK cytotox inconclusive
CC(C)CNC(=O)c1ccc2c(c1)NC(C)(COCC1CC1)CO2 (centres undefined)	NIH3T3 tox inconclusive, HEK cytotox inconclusive
